Screening results: PubChem, several laboratories
CYP2C9 inhib: human CYP2C9 inhibition; CYP2C9 Supersomes, luciferin-H conversion, luminescence; inhibition, % at 5 µM; actives 20% (n = 96,000); AID 777;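 active = blocking of liver enzyme CYP2C9 beyond about 50% at 5 µM, limit read from the data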
CYP2C9 activ: CYP2C9 (human) activation. activation factor at 5 µM. recombinant CYP2C9, luciferin-H conversion, luminescence; stronger effect = higher value; factor 1 = untreated enzyme, 0 = blocked. P11712. actives 1.4% (n = 96,000);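 active = activation factor of 2 or more for CYP2C9 at a 5 µM dose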;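 note: 0 = sulfaphenazole-blocked wells and 1 = vehicle-only wells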
EphB4 ephrin blk: EphB4-ephrin-B2 interaction antagonism. P54760. EphB4 LBD / TNYL-RAW-Alexa532 peptide, fluorescence polarization. inhibition, % at 7 µM. actives 0.15% (n = 97,000);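 active = inhibition above the screen-wide mean inhibition plus 3 SD, cut at about 15% in these data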;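 note: 0% = DMSO wells and 100% = excess unlabeled TNYL-RAW peptide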
Target sequence (P54760 whole entry, looked up, the tested form may be a part): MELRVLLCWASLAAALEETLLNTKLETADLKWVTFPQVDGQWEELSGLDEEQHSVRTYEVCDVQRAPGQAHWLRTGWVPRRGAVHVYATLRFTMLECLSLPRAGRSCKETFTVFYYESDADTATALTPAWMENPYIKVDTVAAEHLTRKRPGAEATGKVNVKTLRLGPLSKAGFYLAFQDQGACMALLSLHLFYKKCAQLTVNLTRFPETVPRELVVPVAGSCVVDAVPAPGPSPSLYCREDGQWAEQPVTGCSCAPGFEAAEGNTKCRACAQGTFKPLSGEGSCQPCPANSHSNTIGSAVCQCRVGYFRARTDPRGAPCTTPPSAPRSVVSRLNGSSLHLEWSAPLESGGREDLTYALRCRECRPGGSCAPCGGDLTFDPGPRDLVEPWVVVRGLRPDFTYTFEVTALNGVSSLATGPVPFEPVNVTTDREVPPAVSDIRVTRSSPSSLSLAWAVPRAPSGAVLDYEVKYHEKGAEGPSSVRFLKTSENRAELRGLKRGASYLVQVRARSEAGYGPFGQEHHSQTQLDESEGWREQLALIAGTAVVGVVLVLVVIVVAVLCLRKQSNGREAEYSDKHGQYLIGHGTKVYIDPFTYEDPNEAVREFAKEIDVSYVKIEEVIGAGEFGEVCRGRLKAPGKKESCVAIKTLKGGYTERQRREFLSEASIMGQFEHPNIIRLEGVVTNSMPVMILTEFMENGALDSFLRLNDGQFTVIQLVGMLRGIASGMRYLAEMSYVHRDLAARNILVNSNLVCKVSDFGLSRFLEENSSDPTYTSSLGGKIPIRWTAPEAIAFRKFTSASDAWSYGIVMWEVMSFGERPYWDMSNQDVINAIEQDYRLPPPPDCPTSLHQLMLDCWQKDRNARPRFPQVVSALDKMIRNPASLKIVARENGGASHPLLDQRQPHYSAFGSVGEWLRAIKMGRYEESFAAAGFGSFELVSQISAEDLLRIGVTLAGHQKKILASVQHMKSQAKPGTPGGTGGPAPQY
CYP2C19 act: activators of human cytochrome P450 2C19; 96,000 tested, under 10 active; recombinant CYP2C19, luciferin-H EGE luminescence; stronger effect = higher value; 0 = fully inhibited enzyme, 1 = untreated enzyme; activation factor at 5 µM; P33261;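 active = activation factor of at least 2 at 5 µM in the primary screen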;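 note: 0 = wells with 2.5 mM tranylcypromine and 1 = vehicle-only wells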
CYP2C19 inhib: blocks human cytochrome P450 2C19; P33261; CYP2C19 Supersomes, luciferin-H EGE luminescence, 30 min; inhibition, % at 5 µM; actives 21% (n = 96,000); AID 778;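 active = CYP2C19 inhibition above a set limit at 5 µM in the primary screen, cut at about 50% in these data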;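 note: plate controls were negative control wells for no effect and 2.5 mM tranylcypromine positive control for full effect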
Active calls of the source: *; . = no result shown. Rows were chosen to be rich in hits. Some 27% of all compounds tested hit in one or more screens of this group.

SMILES	CYP2C9 inhib	CYP2C9 activ	EphB4 ephrin blk	CYP2C19 act	CYP2C19 inhib
O=C(CCNS(=O)(=O)c1cccc2nonc12)NCc1cccs1	-101	2*	.	0.8	16
Cc1ccc(-c2noc(CCC(=O)N3CCCc4ccccc43)n2)cc1	95*	0	8	0.2	85*
CC(C)NC(=O)c1onc(CSc2cccc(F)c2)c1C(=O)O	35	0.7	7	1	-1
CC(C)NC(=O)COC(=O)c1ccc(NS(=O)(=O)c2ccc3c(c2)OCCO3)cc1	97*	0	-2	0.2	76*
COc1ccc2cc(/C=N/NC(=O)CSCc3ccc([N+](=O)[O-])cc3)c(Cl)nc2c1	3	1	-2	0.9	12
CCCN1Cc2cccc(C(=O)Nc3cc(OC)cc(OC)c3)c2C1=O	46	0.5	3	0.9	12
O=C(O)C1NCCc2ccccc21 (stereo not given)	74*	0.3	-3	0.7	32
O=C(CSc1nnc(-c2cccs2)o1)N1CCCCC1	-7	1.1	2	0.9	6
CCOC(=O)c1c(-c2cccc([N+](=O)[O-])c2)csc1NC(=O)C1CCCCC1	.	.	-5	.	.
Cc1ccc(C2C3=C(CC(C)(C)CC3=O)Nc3onc(C)c32)cc1 (stereo not given)	56*	0.4	4	0	99*
CCC(Oc1nc2ccccc2nc1-c1ccccc1NC(C)=O)C(=O)c1ccccc1 (stereo not given)	53*	0.5	-2	1	-4
COCc1cc(=O)n2[nH]c(-c3cccc(Br)c3)cc2n1	50	0.5	-8	0	95*
CCOc1cccc2sc(NC(=O)CC)nc12	75*	0.3	6	0.8	18
O=S(=O)(c1ccc(Oc2ccccc2)cc1)N1CCOCC1	57*	0.4	-5	0.6	42
Cn1c(-c2ccccc2)cc2c3no[n+]([O-])c3ccc21	33	0.7	-4	0.2	80*
O=S(=O)(NCc1ccc(F)cc1)c1cccc(S(=O)(=O)N2CCOCC2)c1	47	0.5	1	0.5	49
COC(=O)c1ccccc1NC(=O)c1ccccc1N(C)S(C)(=O)=O	39	0.6	-4	0.5	50*
Cn1c(=O)c2c(ncn2Cc2ccccc2)n(C)c1=O	.	.	1	.	.
COc1ccc(-n2c(=O)cc(N3CCc4ccccc43)[nH]c2=O)cc1	.	.	-2	.	.
O=S(=O)(NC1CCCC1)c1ccc(Br)s1	61*	0.4	5	0	96*
COc1ccc(C(=O)NC(Oc2ccccc2)C(Cl)(Cl)Cl)cc1 (stereo not given)	18	0.8	13	0.9	13
COC(=O)c1cc(C(=O)OC)cc(-n2c(C)cc(C(=O)CC#N)c2C)c1	69*	0.3	.	0.7	34
CN(C)CCNc1nc2c(c(=O)[nH]c(=O)n2C)n1CCCc1ccccc1	2	1	4	1	-1
CCCCc1ccc(NC(=S)NCc2cccs2)cc1	8	0.9	2	0.9	9
CCCCOC(=O)NC(NCC(O)c1ccccc1)(C(F)(F)F)C(F)(F)F (stereo not given)	78*	0.2	-3	0.1	91*
SMILES	CYP2C9 inhib	CYP2C9 activ	EphB4 ephrin blk	CYP2C19 act	CYP2C19 inhib
CC1CC(C)CN(S(=O)(=O)c2ccc(C(=O)NCc3ccc4c(c3)OCO4)cc2)C1 (stereo not given)	12	0.9	1	1.1	-12
O=C(CN1CCSCC1)c1c[nH]c2ccccc12	37	0.6	1	0.4	64*
O=C(CSc1ncn(-c2ccccc2)n1)Nc1ccc(Br)cn1	58*	0.4	-7	0.2	75*
O=C(O)C1CCCCC1C(=O)NCCc1ccc(Cl)cc1 (stereo not given)	40	0.6	1	0.3	75*
COc1ccc(F)cc1S(=O)(=O)Nc1ccc(C)cc1	57*	0.4	-11	0.6	40
O=C(CSc1nc2ccccc2c(=O)[nH]1)N1CCCCCC1	25	0.8	2	0.9	12
O=C(Cn1cnc2c(nnn2Cc2ccc(F)cc2)c1=O)N1CCCCC1	3	1	1	0.9	6
O=C(CN1CCN(c2ccccc2F)CC1)c1c[nH]c2ccccc12	34	0.7	8	0.7	25
O=C(CCN1C(=O)COc2ccccc21)NCCN1CCc2ccccc2C1	-3	1	9	1.1	-6
c1ccc(Cn2ccnc2-c2ccco2)cc1	-7	1.1	.	0.9	7
CCOc1ccccc1N(CC(=O)Nc1ccccc1C(=O)O)S(C)(=O)=O	97*	0	1	1	-2
Cc1cc(C)c2nc(N)sc2c1	32	0.7	1	0.3	68*
c1ccc(-c2nc(CSc3n[nH]c(-c4cccs4)n3)cs2)cc1	33	0.7	4	0.4	60*
Cc1cc(C)n2cc(CSC3=NCCS3)nc2n1	-33	1.3	-3	1.1	-10
C/C=C/c1ccc(OCCCCN2C(=O)NC(C)(C)C2=O)c(OC)c1	22	0.8	3	0.7	33
CCOC(=O)c1oc2ccccc2c1CN1CCN(C)CC1	.	.	1	.	.
O=C(CSc1nnc(Nc2ccccc2)s1)Nc1ccc(S(=O)(=O)N2CCOCC2)cc1	10	0.9	-3	1.1	-5
COc1ccccc1N=c1scc(-c2ccc3c(c2)NC(=O)CO3)n1CC1CCCO1 (stereo not given)	21	0.8	.	0.7	27
Cc1cc(C)c(NC(=O)c2ccc(S(=O)(=O)N(C)C)cc2)c(C)n1	1	1	-6	0.8	23
CCCc1cc(-c2[nH]ncc2-c2ccc(C(=O)OCC)o2)c(O)cc1O	98*	0	11	0.3	70*
Cc1ccc(S(=O)(=O)NC(=O)NCc2ccc3c(c2)OCO3)cc1	-2	1	7	1.2	-17
Cc1ccc(S(=O)(=O)N2Cc3ccccc3CC2C(=O)Nc2ccc3c(c2)OCO3)cc1 (stereo not given)	97*	0	-8	0	98*
CCc1ccc(-c2nc(CSCC(=O)N3CCN(c4ncccn4)CC3)c(C)o2)cc1	75*	0.3	1	0.7	29
C=CCNC(=O)c1ccc(C)cc1Cl	6	0.9	-1	0.8	24
CCc1ccc(S(=O)(=O)NCc2cn3ccccc3n2)s1	20	0.8	-1	0.1	86*
SMILES	CYP2C9 inhib	CYP2C9 activ	EphB4 ephrin blk	CYP2C19 act	CYP2C19 inhib
CCCCn1nnnc1NCc1ccc(OC)c(OC)c1OC	32	0.7	0	0.3	70*
c1ccc(N2CCN(c3nc4ccccc4n4cnnc34)CC2)cc1	49	0.5	0	0.3	65*
COc1ccccc1-c1cc(C(=O)NCc2ccc(F)cc2)no1	-200	3*	8	0.8	21
c1ccc(-c2nc(-c3ccncc3)no2)cc1	23	0.8	3	0.1	94*
COc1ccc(C(=O)CSc2nc(SC)ns2)cc1OC	-2	1	6	0.4	62*
COc1cccc(CSc2nnc(-c3ccco3)n2C)c1	17	0.8	3	0.1	95*
